High-throughput results: PubChem, several laboratories
S1P4 antagonist: S1P4 receptor antagonists, primary screen, cell-based. Sphingosine 1-phosphate receptor 4 (Homo sapiens), O95977. S1P4-expressing cells, antagonist mode, reporter read-out. inhibition, % at 4.98 µM. actives 0.26% (n = 220,000); in the data active = inhibition above about 29%
Target sequence (O95977 whole entry, looked up): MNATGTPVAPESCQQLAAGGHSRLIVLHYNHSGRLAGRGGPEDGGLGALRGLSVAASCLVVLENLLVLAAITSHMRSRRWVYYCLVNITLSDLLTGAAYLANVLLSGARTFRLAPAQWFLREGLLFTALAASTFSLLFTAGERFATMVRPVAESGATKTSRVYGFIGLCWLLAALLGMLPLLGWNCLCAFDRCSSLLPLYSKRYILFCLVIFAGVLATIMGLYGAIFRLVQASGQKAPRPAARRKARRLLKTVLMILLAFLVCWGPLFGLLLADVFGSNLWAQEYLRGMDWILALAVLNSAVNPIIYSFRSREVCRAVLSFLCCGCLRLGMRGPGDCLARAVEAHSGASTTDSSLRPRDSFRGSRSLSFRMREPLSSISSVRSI
PGE2 EP2 inh: human EP2 receptor antagonists, primary screen, TR-FRET cAMP, C6 glioma cells. AID 1422, 2008. inhibition, % at 25 µM. Prostaglandin E2 receptor EP2 subtype (Homo sapiens), P43116. actives 0.52% (n = 260,000). C6 glioma cells expressing human EP2; cells stimulated with saturating PGE2;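 active = percent inhibition above 40 after rounding to a whole number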;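 also: rat C6 glioma host cells with rolipram phosphodiesterase inhibitor present; the protocol text gives 20 µM as final concentration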
S1P3 antagonist: S1P3 receptor antagonists, primary screen, cell-based; Sphingosine 1-phosphate receptor 3 (Homo sapiens), Q99500; CHO S1P3 NFAT-BLA reporter, FRET fluorescence, antagonist mode; inhibition, % at 4.98 µM; actives 0.27% (n = 170,000);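 active = inhibition above the plate cutoff, the mean inhibition of test wells on that plate plus 3 SD, cut at about 28% in these data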;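 also: cells challenged with S1P at its EC80 of 0.8 µM; blue over green emission ratio from cleaved BLA substrate after 4 h stimulation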
S1P4 ag: S1P4 receptor agonists, primary screen, cell-based | S1P4-expressing cell line, agonist reporter assay | activation, % at 4.98 µM | actives 0.35% (n = 220,000); in the data active = activation above about 11%
EP2 modulator: EP2 receptor modulators, cAMP readout, primary screen, cell-based, HTRF cAMP, PGE2 stimulation | Prostaglandin E2 receptor EP2 subtype (Homo sapiens), P43116 | actives 0.83% (n = 260,000) | EP2-expressing cells, cAMP HTRF FRET, PGE2 co-stimulation | induction, % at 25 µM;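 active = compounds whose cAMP rise, as percent of the full-agonist control response, exceeds 60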;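 also: rat C6 glioma line stably carrying human EP2 under a CMV promoter; the protocol text gives 20 µM as final concentration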
S1P4 agonist cf: S1P4 receptor agonists, retest, confirmation, cell-based, high throughput | S1P4 agonist cell-based reporter assay | activation, % at 4.98 µM | actives 7% (n = 740) | shares compounds with S1P4 ag; in the data active = activation above about 12%
S1P1 agonist: S1P1 receptor agonists, human, counter-screen for S1P4 agonist project, cell-based. shares compounds with S1P4 ag. S1P1 agonist cell-based assay, activation. activation, % at 4.98 µM. actives 4% (n = 740). AID 1563, 2009; in the data active = activation above about 21%
A number is an active result; . = inactive; / = not tested or not shown. Hits are enriched below; roughly 1.9% of the tested compounds scored in any of these assays.

SMILES	S1P4 antagonist	PGE2 EP2 inh	S1P3 antagonist	S1P4 ag	EP2 modulator	S1P4 agonist cf	S1P1 agonist
O=C(Cn1cnc2cc([N+](=O)[O-])ccc2c1=O)Nc1ccc2c(c1)OCO2	.	.	.	24	.	.	.
COc1ccc(C(=O)CSc2nc3cc4c(cc3cc2C#N)OCCO4)cc1	/	.	/	/	.	/	/
CCN=c1scc(C)n1/N=C/c1ccsc1	.	.	.	165	.	.	.
COc1cccc(-n2nnnc2SCC(N)=O)c1	/	.	/	/	.	/	/
CCOC(=O)c1sc(NC(=O)c2cccs2)nc1C	.	.	/	.	.	/	/
CCc1ccc(OC2=NS(=O)(=O)c3ccccc32)cc1	.	.	.	14	.	.	.
Cc1c(NC(=O)Cn2ccc([N+](=O)[O-])n2)c(=O)n(-c2ccccc2)n1C	.	.	/	25	.	.	.
COc1ccc2[nH]c(=O)c(CN(Cc3cccs3)Cc3nnnn3C(C)(C)C)cc2c1	.	.	.	.	.	/	/
Nc1ccn([C@H]2CC[C@@H](CO)O2)c(=O)n1	.	.	.	.	.	/	/
CC(C)C(=O)NC(=S)Nc1ccccc1C(=O)NC1CCCCC1	.	.	.	58	.	.	.
Cc1ccccc1C1(O)CCN(Cc2ccccc2OCc2ccccn2)CC1	/	.	/	/	.	/	/
CC(C)OC(=O)c1c(NC(=O)CCC(=O)O)sc2c1CCCCC2	.	.	.	.	.	/	/
CC(=O)Nc1ccc2c(c1)C(=O)c1ccccc1C2=O	.	.	/	.	.	/	/
O=C(c1nsc(Cl)c1Cl)N1C2CCC1CC(c1ccc(F)cc1)C2 (centres undefined)	/	/	/	/	.	/	/
C=Cn1cc(CN(Cc2ccccc2OC)CC2CCCO2)c(C)n1 (centres undefined)	/	.	/	/	.	/	/
OCC(O)C1OC(Nc2ccc(Cl)cc2)C(O)C1O (centres undefined)	.	.	.	71	.	.	.
CC(C)N1CCN(Cc2cccs2)CC1CCO (centres undefined)	.	.	.	64	.	.	.
CC(C)CCN1CCN(Cc2cccs2)CC1CCO (centres undefined)	.	.	.	.	.	/	/
CNS(=O)(=O)c1ccc(NC(=O)c2ccccn2)cc1	.	.	.	70	.	.	.
CCc1ccc2nc(SCC(=O)Nc3ccc(OC)cc3OC)c(C#N)cc2c1	/	.	/	/	.	/	/
O=C(CSc1nc2sc3c(c2c(=O)[nH]1)CCCC3)Nc1ccccc1-c1ccccc1	/	.	/	/	.	/	/
COc1ccc2cc(C#N)c(SCC(=O)NCCc3ccc(OC)c(OC)c3)nc2c1	/	.	/	/	.	/	/
COc1ccc(CC(=O)NNS(=O)(=O)c2ccccc2)cc1OC	.	.	.	12	.	.	.
Cc1ccc(C)c(NC(=O)CSc2nnc3c(n2)[nH]c2c(C)cc(C)cc23)c1	/	.	/	/	.	/	/
CCOC(=O)c1ccc(NC(=O)N2CCN(Cc3cccc(F)c3)CC2)cc1	.	.	.	17	.	.	.
SMILES	S1P4 antagonist	PGE2 EP2 inh	S1P3 antagonist	S1P4 ag	EP2 modulator	S1P4 agonist cf	S1P1 agonist
CCC(c1nnnn1CCOC)N(Cc1cccnc1)Cc1cc2cc(C)c(C)cc2[nH]c1=O (centres undefined)	/	.	/	/	.	/	/
CC(=O)N1CCCc2cc(C(O)CN(C)Cc3ccccc3)ccc21 (centres undefined)	/	.	/	/	.	/	/
COc1ccc(CN2CCC(N3CCC(C(=O)N4CCOCC4)CC3)CC2)c(F)c1	.	.	.	11	.	.	.
CCn1c(C)c(C(C)=O)c(N2CCCC2)nc1=S	.	.	.	17	.	.	.
CN(C(=S)NC(=O)Cc1ccccc1)c1ccccc1	.	.	.	13	.	.	.
O=C(CCSc1nnc(-c2ccccc2)o1)N1CCOCC1	.	.	.	28	.	.	.
COc1cc(C(C)=O)ccc1OC(=O)c1cc2cccc(OC)c2oc1=O	.	.	.	14	.	.	.
CCOCCN(C(=O)COC)c1cccc(OC)c1	.	.	/	26	.	.	.
O=C(Nc1nc(-c2ccccn2)cs1)C1COc2ccccc2O1 (centres undefined)	.	.	.	38	.	.	.
COc1ccc(-n2c(SCC(=O)NC3CCCCC3)nnc2-c2ccoc2C)cc1	/	.	/	/	.	/	/
COC(=O)CCCNc1ncccc1[N+](=O)[O-]	.	.	.	48	.	.	.
N#CC1=C(N)Oc2cc(N)ccc2C1C1CCCCC1 (centres undefined)	.	.	.	14	.	.	.
COc1ccccc1C(=O)Nc1nc2cc3c(cc2s1)OCO3	.	.	.	27	.	.	.
CCOCCCn1c(=NC(=O)c2cccs2)c(C#N)cc2c(=O)n3ccccc3nc21	.	.	.	15	.	.	30
NS(=O)(=O)c1ccc(N2N=C(c3ccc(Br)cc3)CC2c2ccc(F)cc2)cc1 (centres undefined)	.	.	/	24	.	43	112
Cn1c(N2CCCC(C(=O)NCCc3c[nH]c4ccccc34)C2)nc2ccccc21 (centres undefined)	/	.	/	/	.	/	/
Fc1cccc(C2(NCc3ccc(N4CCOCC4)nc3)CC2)c1	/	.	/	/	.	/	/
O=[N+]([O-])c1ccc(OCCO)c(P(=O)(c2ccccc2)c2ccccc2)c1	.	.	.	155	.	.	.
O=C(CN1CCCCC1)Nc1ccc(C(F)(F)F)cc1Cl	.	.	.	.	.	/	/
COc1ccc(NC(=O)CSc2nc3c(c(=O)n2-c2ccc(F)cc2)SCC3)c(OC)c1	.	.	.	13	.	.	.
CC1C(c2ccc(F)cc2)=NOC1C(=O)NCCCC1CCOC1 (centres undefined)	/	.	/	/	.	/	/
Cc1cccc(NC(=S)N(CCCO)Cc2cc3cc(C)ccc3[nH]c2=O)c1	/	.	/	/	.	/	/
COc1ccccc1N(CC(=O)NC(C)(C)C)C(=O)CCC(=O)Nc1cc(C)ccn1	/	.	/	/	.	/	/
Cc1ccc2[nH]c(=O)c(CN(C(=S)NCc3ccco3)C3CCCC3)cc2c1	/	.	/	/	.	/	/
O=C(Nc1ccc(Cl)cn1)c1ccc([N+](=O)[O-])o1	.	.	.	49	.	.	.
COc1cccc(C2CN(c3ccc(F)cc3F)N=C2c2cccs2)c1OC (centres undefined)	.	/	/	25	.	15	43
COc1ccc(SN=C2C(C)=CC(=O)C=C2C)cc1	.	.	.	.	.	/	/
CC12c3ccccc3C(c3ccccc31)C1C(=O)N(Cc3cccnc3)C(=O)[C@H]12 (some centres undefined)	.	.	.	40	.	.	.
CC(=O)c1ccc(-c2ccc(/C=C3/SC(=S)NC3=O)o2)cc1	/	.	/	/	.	/	/
